Measurements: PubChem BioAssay AID720706 (Broad Institute, 2013)
Out of some 350,000 compounds screened, about 5,500 (1.6%) were called active.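 How the source made its calls: active means significant combined selectivity score with lowered wild-type GFP, culture density cut under 30%, mutant RFP and density less affected; inactive means any of these conditions unmet.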 The list comes from a sample in which actives are over-represented; it also holds similar structures and randomly drawn compounds.

Assay: reduced GFP signal of wild-type E. coli, primary screen, bacterial rRNA inhibitor project, GFP/RFP fluorescence, OD600, single point (AID 720706)
Conditions: E. coli WT GFP vs humanized-ribosome RFP mutants, 24 h; GFP signal change (wild-type ribosome): stronger effect = lower value, DMSO median 0, no signal -100; OD600 change: measured here: OD600 growth, DMSO median 0, no signal -100; RFP signal change: measured here: RFP humanized mutant strains, DMSO median 0, no signal -100, concentration not given here

Structure (SMILES)	GFP signal change (wild-type ribosome)	OD600 change	RFP signal change
C=CCn1c(-c2sc(-c3ccccc3)nc2C)n[nH]c1=S	-24.3% (active)	-5.31%	7.62%
C[C@H]1CN([C@@H](C)CO)C(=O)c2c(c3ccccc3n2C)-c2ccccc2CO[C@@H]1CN(C)CC1CCCCC1	-7.33% (inactive)	-38.8%	12.5%
C=CCNC(=O)c1ccccc1NC(=O)c1ccc(Cl)c(S(=O)(=O)Nc2cccc(C)c2C)c1	-40% (active)	-4.93%	9.21%
CC(C)NC(=O)N1[C@H](C(=O)N2CCc3ccccc3C2)[C@@H](CO)[C@@H]2Cn3c(cccc3=O)[C@@H]21	-0.919% (inactive)	-4.45%	-2.12%
COc1ccc(C)cc1N(CC(=O)NC(C)c1ccccc1)S(C)(=O)=O (centres undefined)	7.63% (inactive)	6.56%	4.34%
Cc1cccc(NC(=O)c2nc(S(=O)(=O)Cc3ccccc3)ncc2Cl)c1	-14.7% (active)	11%	-6.12%
O=c1ccc2cc(S(=O)(=O)Nc3ccccc3F)ccc2o1	6.96% (inactive)	12.1%	8.39%
COc1ccc2oc(=O)cc(CN3CCOCC3)c2c1	18.2% (inactive)	14.8%	0.523%
Cc1ccc(-c2c[n+](CC(=O)Nc3ccccc3)c3n2CCC3)cc1	-22.1% (active)	-5.22%	8.16%
CCC(=O)Nc1ccc2c(c1)OC[C@H](C)N(Cc1ccccc1OC)C[C@@H](C)[C@@H](OC)CN(C)C2=O	0.179% (inactive)	4.08%	2.06%
CC(C)NC(=O)Nc1ccc2c(c1)C(=O)N([C@H](C)CO)C[C@@H](C)[C@H](CN(C)S(C)(=O)=O)O2	0.569% (inactive)	1.03%	-2.66%
COc1ccc2c3c(n(C)c2c1)[C@H](CO)N(Cc1ccccc1)CC31CCN(C)CC1	0.784% (inactive)	7.81%	2.48%
CCOc1ccc(N2C(=O)Nc3ccccc3C2(O)C(=O)NCc2ccco2)cc1 (centres undefined)	2.27% (inactive)	2.6%	0.0175%
CN1CCN(C(=O)C[C@H]2CC[C@@H]3[C@H](COC[C@@H](O)CN3CC3CCCC3)O2)CC1	-1.31% (inactive)	7.95%	-2.61%
NC(=O)c1ccccc1N(Cc1ccccc1)S(=O)(=O)c1ccccc1	-4.05% (inactive)	-16.6%	-0.699%
COc1cccc(NC(=O)C2CCCN(c3ncnc4c3nc3n4CCCCC3)C2)c1 (centres undefined)	-27.7% (inactive)	-29.9%	-2.84%
O=C(c1ccccc1F)N1CC(=O)N2[C@H](CO)[C@@H](c3ccc(-c4cccnc4)cc3)[C@H]2C1	4.23% (inactive)	20.3%	2.58%
CCOC(=O)c1c(CC(C)C)csc1/N=C/C1=C(O)CCCC1=O	-13.2% (inactive)	-8.82%	21.8%
